# In PubChem BioAssay:
# “And” between values parts separate entries of the source, which are not always exact repeats. Identical values can stand only once. Inconclusive results are not listed. The source made the active and inactive calls.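 Rule for the calls, unless noted: active = compounds whose cell count with miR-34 switched on is under 0.7 times the count with it off; inactive = the rest.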
# Tests used:
# [1] = P. berghei load reduction in hepatocytes – cell-based, HepG2, luciferase luminescence, HepG2 viability, primary screen (AID 624349; in the data active = parasite load remaining mostly below about 12%, no sharp cut-off; inactive = mostly above about 10%;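 note: 100% = mean of DMSO negative control wells on the same plate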); details: P. berghei liver stage in HepG2, luciferase luminescence, concentration not given here; parasite load remaining: stronger effect = lower value; viability: measured here: HepG2 viability without parasites
# [2] = Wnt pathway potentiators raising nuclear beta-catenin – imaging, WNT3A-conditioned medium, mouse C2C12, NPC library, primary screen (AID 1117326; in the data active = nuclear beta-catenin stimulation mostly above about 4.2%, no sharp cut-off; inactive = mostly below about 10%; note: reference of the scale not given here); details: stronger effect = higher value
# [3] = stimulators of insulin release from INS-1E, primary screen, cell-based, 5 mM glucose, NPC library (AID 1117329;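 active = compound raises insulin release from rat beta cells at 5 mM glucose, no numeric limit stated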; note: reference of the scale not given here); details: rat INS-1E insulin secretion, at 10 µM, stronger effect = higher value
# [4] = growth inhibition of GSK3B-pretreated HCT116 cells – cell-based, CellTiter-Glo, 0.2 to 20 µM (AID 1117336;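 active = compounds lowering colon cancer cell viability after pretreatment blocking the GSK3B kinase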); details: HCT116 viability after GSK3B inhibitor, at 20 µM, stronger effect = higher value
# [5] = inhibition of endothelial tube formation, primary screen, imaging, VEGF stimulated, CD31 staining, tube area, NPC library (AID 1117340;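 active = compound that reduces growth-factor-driven endothelial tube area in a mixed cell culture, no cutoff stated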); details: VEGF-stimulated ADSC/ECFC co-culture, at 10 µM, stronger effect = higher value
# [6] = GLP1 release stimulators, primary, NCI-H716, NPC library (AID 1117341;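 active = compound raises GLP1 secretion from the human gut endocrine cells, with no numeric limit stated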; note: reference of the scale not given here); details: NCI-H716 cells, at 10 µM, stronger effect = higher value
# [7] = HCT116 colon cancer cell growth inhibition, primary screen, CellTiter-Glo luminescence, NPC library (AID 1117342;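 active = compounds that lower survival of HCT116 colon cancer cells in the luminescence readout, no numeric limit stated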); details: at 20 µM (top of the series)
# [8] = reduced SW480 viability measured with CellTiter-Glo, NPC library, primary (AID 1117343;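 active = compounds that lower viability of the colon cancer cells in the luminescence readout, with no numeric limit stated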); details: CellTiter-Glo luminescence; at 20 µM (top of the series) unless noted
# [9] = NPC library primary testing for decreased DLD-1 cell viability via CellTiter-Glo (AID 1117346;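 active = compounds that lower survival of DLD-1 colon cancer cells in the luminescence readout, no cutoff given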); details: DLD-1 viability, CellTiter-Glo luminescence; at 20 µM (top of the series)
# [10] = viability loss in pontine glioma line – cell-based, JHH-DIPG-1, MIPE4.0, CellTiter-Glo, qHTS, dose response (AID 1347062; cut-off not given, nearly all actives have AC50 up to about 27 µM;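 for AC50: cells exposed to compound for two days before readout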); details: JHH-DIPG-1 viability, CellTiter-Glo ATP luminescence
# [11] = viability loss with induced miR-34 in A549 – imaging, A549 dox-inducible miR-34, nuclei and caspase counts, primary screen (AID 1347080); details: A549 miR-34 inducible, Hoechst nuclei count, 48 h
# [12] = MELAS cybrid and Rieske KO viability enhancers – cell-based, MELAS cybrids, Rieske KO mouse fibroblasts, CellTiter-Glo, primary screen (AID 1508586;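 active = mean z-score across replicates of 1.96 or higher in either the MELAS or the Rieske mutant cell line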;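 note: z relative to plate mean and SD of compound and empty wells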); details: low glucose
# [13] = galactose survival enhancers in mitochondrial complex I cybrids – cell-based, galactose medium, ATP luminescence, primary screen (AID 1645843;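 active = z-score of at least 1.8 in each of two replicates, scored against plate mean and spread of sample wells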;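 note: positive z means more ATP and so rescue of galactose-driven cybrid death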); details: complex I mutant cybrid cells, 72 h, stronger effect = higher value
# [14] = viability loss in pontine glioma line – cell-based, SU-DIPG-XIII, MIPE4.0, CellTiter-Glo, qHTS, dose response (AID 1347061; cut-off not given, nearly all actives have AC50 up to about 37 µM;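 note: cells exposed to compound for 48 hours before readout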); details: CellTiter-Glo ATP luminescence
# [15] = viability loss in pontine glioma line – cell-based, SU-DIPG-IV, MIPE4.0, CellTiter-Glo, qHTS, dose response (AID 1347063; cut-off not given, nearly all actives have AC50 up to about 30 µM;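 note: compound exposure lasted 48 hours before the viability readout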); details: CellTiter-Glo ATP luminescence
# [16] = viability loss in pontine glioma line – cell-based, SU-DIPG-XXV, MIPE5.0, CellTiter-Glo, qHTS, dose response (AID 1347065; cut-off not given, nearly all actives have AC50 up to about 26 µM;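 note: cells exposed to compound for 48 hours before ATP readout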); details: CellTiter-Glo ATP luminescence
# [17] = growth inhibition of DIPG cells – cell-based, MIPE4.0 library, CellTiter-Glo luminescence, qHTS (AID 1347066; cut-off not given, nearly all actives have AC50 up to about 30 µM;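 note: cells exposed to compound for 48 hours before readout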); details: SU-DIPG-VI viability, CellTiter-Glo ATP luminescence
# [18] = growth inhibition of DIPG cells – cell-based, MIPE5.0 library, qHTS (AID 1347068; cut-off not given, nearly all actives have IC50 up to about 30 µM); details: SU-DIPG-XXV viability
# [19] = stronger effect = lower value, cell number ratio, induced over uninduced
# [20] = measured here: relative caspase fold change +Dox/-Dox
# [21] = measured here: total cells with miR-34 induction, stronger effect = lower value
# [22] = measured here: total cells without miR-34 induction
# [23] = MELAS cybrid survival, CellTiter-Glo 48 h, stronger effect = higher value
# [24] = Rieske KO mouse fibroblast survival, CellTiter-Glo 72 h
smiles,measurement,setting,value
CCC(C)(C)c1ccc(CC(C)CN2C[C@@H](C)O[C@@H](C)C2)cc1 (stereo partly drawn),parasite load remaining,[1],32.9% (inactive)
same,viability,[1],99%
same,nuclear beta-catenin stimulation,[2]; at 10 µM,0.2% (inactive)
same,nuclear beta-catenin stimulation,"[2]; stimulation, at 2 µM",0.5%
same,insulin secretion stimulation,[3],-2.9% (inactive)
same,viability decrease,[4],23.9% (inactive)
same,tube area decrease,[5],-0.6% (inactive)
same,GLP1 secretion stimulation,[6],11.9% (inactive)
same,inhibition of viability,[7],10.2% (inactive)
same,viability decrease (inhibition),[8],83.9% (active)
same,viability decrease (inhibition),[9],55.5% (active)
same,outcome,[10],inactive
same,fold change,[11]; [19],0.818 (inactive) and 0.902 (inactive)
same,fold change,[11]; [20],0.996 and 1.18
same,cell count,[11]; [21],6710 and 9820
same,cell count,[11]; [22],8200 and 10900
same,z-score,[12]; [23],-0.995 (inactive) and -0.921 (inactive)
same,z-score,[12]; [24],-0.654 and -0.53
same,z-score,[13],-1.82 (inactive)
CCCCCCCCOc1ccccc1C(=O)Nc1ccc(C(=O)OCC[N+](C)(CC)CC)cc1,nuclear beta-catenin stimulation,[2]; at 10 µM,4.2% (inactive)
same,nuclear beta-catenin stimulation,"[2]; stimulation, at 2 µM",0.1%
same,insulin secretion stimulation,[3],15.7% (inactive)
same,viability decrease,[4],99.7% (active)
same,tube area decrease,[5],101% (active)
same,GLP1 secretion stimulation,[6],-3.3% (inactive)
same,inhibition of viability,[7],98.4% (active)
same,viability decrease (inhibition),[8],88.6% (active)
same,viability decrease (inhibition),[9],99% (active)
same,outcome,[14],inactive
same,AC50,[10],23.5 µM (active)
same,AC50,[15],18.7 µM (active)
same,fold change,[11]; [19],0.913 (inactive)
same,fold change,[11]; [20],0.694
same,cell count,[11]; [21],7980
same,cell count,[11]; [22],8740
same,z-score,[12]; [23],-0.155 (inactive)
same,z-score,[12]; [24],-0.0436
CC(C)(C)C(=O)OCOP(=O)(COCCn1cnc2c(N)ncnc21)OCOC(=O)C(C)(C)C,nuclear beta-catenin stimulation,[2]; at 10 µM,79.6% (active)
same,nuclear beta-catenin stimulation,"[2]; stimulation, at 2 µM",72.7%
same,insulin secretion stimulation,[3],3.5% (inactive)
same,viability decrease,[4],95.4% (active)
same,tube area decrease,[5],100% (active)
same,GLP1 secretion stimulation,[6],2.8% (inactive)
same,inhibition of viability,[7],73.3% (active)
same,viability decrease (inhibition),[8],95.4% (active)
same,viability decrease (inhibition),[9],78.5% (active)
same,AC50,[14],20.9 µM (active)
same,AC50,[15],7.43 µM (active)
same,AC50,[16],20.9 µM (active)
same,AC50,[17],16.6 µM (active)
same,outcome,[18],inactive
same,fold change,[11]; [19],0.906 (inactive) and 0.857 (inactive)
same,fold change,[11]; [20],0.703 and 1.46
same,cell count,[11]; [21],5980 and 5100
same,cell count,[11]; [22],6600 and 5960
same,z-score,[12]; [23],-0.539 (inactive) and -0.165 (inactive)
same,z-score,[12]; [24],0.795 and 0.351
same,z-score,[13],-0.625 (inactive)
O=C(CS(=O)Cc1ccco1)NC/C=C\COc1cc(CN2CCCCC2)ccn1 (stereo not drawn),nuclear beta-catenin stimulation,[2]; at 10 µM,-0.3% (inactive)
same,nuclear beta-catenin stimulation,"[2]; stimulation, at 2 µM",-0.8%
same,insulin secretion stimulation,[3],4% (inactive)
same,viability decrease,[4],-4.8% (inactive)
same,tube area decrease,[5],8% (inactive)
same,GLP1 secretion stimulation,[6],-0.5% (inactive)
same,inhibition of viability,[7],2.2% (inactive)
same,viability decrease (inhibition),[8],-8.8% (inactive)
same,viability decrease (inhibition),[9],6.7% (inactive)
same,outcome,[10],inactive
same,outcome,[15],inactive
same,outcome,[17],inactive
CC1=C(C)C(=O)C(CCCCC#CCCCC#CCO)=C(C)C1=O,parasite load remaining,[1],55.8% (inactive)
same,viability,[1],216%
same,nuclear beta-catenin stimulation,[2]; at 10 µM,2.7% (inactive)
same,nuclear beta-catenin stimulation,"[2]; stimulation, at 2 µM",-0.7%
same,insulin secretion stimulation,[3],2.7% (inactive)
same,viability decrease,[4],96% (active)
same,tube area decrease,[5],16% (inactive)
same,GLP1 secretion stimulation,[6],5% (inactive)
same,inhibition of viability,[7],87.4% (active)
same,viability decrease (inhibition),[8],126% (active)
same,viability decrease (inhibition),[9],54.6% (active)
same,fold change,[11]; [19],1.02 (inactive) and 0.926 (inactive) and 0.838 (inactive)
same,fold change,[11]; [20],1.5 and 0.952 and 1.53
same,cell count,[11]; [21],8160 and 3040 and 7890
same,cell count,[11]; [22],7960 and 3280 and 9410
same,z-score,[12]; [23],0.195 (inactive)
same,z-score,[12]; [24],-1.24
same,z-score,[13],-1.52 (inactive) and -1.61 (inactive)
